32 molecules from PubChem BioAssay can be followed below.

Values without a mark were called inactive. No rule for the calls is given here.

The experiment concerns Aerobactin synthetase IucA (Klebsiella pneumoniae hvKP1). Kind of experiment: IucA enzyme inhibition, primary screen, biochemical, Spectrum library (AID 1346200).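 Also: 100% = wells without compound and 0% = wells lacking enzyme.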 To be noted: malachite green pyrophosphate, A620, at 8 µM, active compounds read low.
In the case of `CCN(CC)CCNc1ccc(CO)c2sc3ccccc3c(=O)c12`, the activity remaining is 114%.
The same measure for `CNCCc1ccccn1`: 114%.
The same measure for `NC[C@H]1O[C@H](O[C@H]2[C@H](O)[C@@H](O[C@H]3O[C@H](CO)[C@@H](O)[C@H](N)[C@H]3O)[C@H](N)C[C@@H]2N)[C@H](N)C[C@@H]1O`: 97%.
In the case of `COc1cc([C@@H]2c3cc4c(cc3C(OC3O[C@@H]5COC(C)O[C@H]5[C@H](O)[C@H]3O)C3COC(=O)[C@@H]32)OCO4)cc(OC)c1O` (some centres not stated), the activity remaining is 102%.
In the case of `CC(C)NCC(O)c1ccc2ccccc2c1` (configuration not stated) it was 102%; in that of `COc1cc(/C=C/C(=O)N2CCC=CC2=O)cc(OC)c1OC`, 95.4%.
The same measure for `Cc1c(N(C)C)c(=O)n(-c2ccccc2)n1C`: 123%; for `CCCCCCCCCCCCCCCCCCOCC(O)CO` (configuration not stated): 104%.
As to `COc1ccc(-c2cc(=O)c3c(O)cc(O[C@@H]4O[C@H](CO[C@H]5O[C@H](C)[C@@H](O)[C@H](O)[C@@H]5O)[C@@H](O)[C@H](O)[C@H]4O)cc3o2)cc1O`, the activity remaining was 90.7%.
Take `O=C(O)c1ccccc1C(=O)Nc1ccc(S(=O)(=O)Nc2nccs2)cc1`: the activity remaining was 98.2%.
For `COC(=O)C1=CO[C@@H](C)[C@@H]2CN3CC[C@@]4(C(=O)Nc5ccccc54)[C@H]3CC12` (some centres not stated), the activity remaining is 101%.
In the case of `OC[C@H]1O[C@@](CO)(O[C@@H]2O[C@H](CO)[C@@H](O)[C@H](O)[C@H]2O)[C@@H](O[C@@H]2O[C@H](CO)[C@@H](O)[C@H](O)[C@H]2O)[C@@H]1O` it was 82.4%; in that of `CCOc1ccc2nc3cc(N)ccc3c(N)c2c1`, 96.1%; in that of `CC(C)N=C(N)/N=C(\N)Nc1ccc(Cl)cc1`, 102%.
With `COc1cc(C(=O)NCc2ccc(OCCN(C)C)cc2)cc(OC)c1OC`, the activity remaining was 114%.
On to `CN1CCC(=C2c3ccccc3Sc3ccccc32)CC1`, for which the activity remaining is 119%.
With `C/C=C(/C)C(=O)O[C@H]1CC[C@@]2(C)[C@@H]3CC[C@H]4[C@]5(O)C[C@H](O)[C@@]6(O)[C@@H](CN7C[C@@H](C)CC[C@H]7[C@@]6(C)O)[C@]5(O)C[C@@]42OC13O`, the activity remaining is 103%.
In the case of `Nc1c2ccccc2nc2ccccc12` (tested in a mixture with another compound) it was 112%; in that of `CC1=C2C(O)C(=O)OC3CC4C(C)(C)C(=O)C=C[C@]4(C)C(CC1)[C@]23C` (some centres not stated), 109%.
In the case of `CCOc1ccc(C(=O)c2ccc(O)c(O)c2O)cc1`, the activity remaining is 110%.
The same measure for `CC(=O)O[C@]1(C(C)=O)CCC2C3C=C(C)C4=CC(=O)CCC4(C)C3CCC21C` (some centres not stated): 98%.
For the molecule `CC(=O)O[C@H]1CC2CCC3C(CC[C@@]4(C)C3C[C@H]([N+]3(C)CCCCC3)[C@@H]4OC(C)=O)[C@@]2(C)C[C@@H]1[N+]1(C)CCCCC1` (some centres not stated), the activity remaining is 124%.
The same measure for `NC(=O)c1ncn(C2O[C@H](CO)[C@@H](O)[C@H]2O)c1N` (some centres not stated): 99.1%; for `C[C@]12CCC3C(CC[C@H]4C[C@H](OS(=O)(=O)O)CC[C@]34C)C1CCC2=O` (some centres not stated): 102%.
The same measure for `CC[C@H]1OC(=O)[C@H](C)[C@@H](O[C@H]2C[C@@](C)(OC)[C@@H](O)[C@H](C)O2)[C@H](C)[C@@H](O[C@@H]2O[C@H](C)C[C@H](N(C)C)[C@H]2O)[C@](C)(O)C[C@@H](C)[C@@H]2N[C@@H](COCCOC)O[C@H]([C@H]2C)[C@]1(C)O`: 117%.
Turning to `CC[C@@H](C(=O)C(C)[C@@H](O)[C@H](C)CCc1ccc(C)c(O)c1C(=O)O)C1OC(CC)(C2CC[C@](O)(CC)[C@H](C)O2)C[C@@H]1C` (some centres not stated), the activity remaining is 111%.
In the case of `COc1ccc2c(c1)c(CC(=O)OCC(=O)O)c(C)n2C(=O)c1ccc(Cl)cc1` it was 92.7%; in that of `COc1cc(O)c(C(=O)/C=C/c2ccccc2)c(OC)c1`, 119%; in that of `CC(C)=CCC1=C(O)c2ccccc2C(=O)C1=O`, 119%.
The same measure for `Cc1onc(-c2c(Cl)cccc2Cl)c1C(=O)N[C@@H]1C(=O)N2[C@@H]1SC(C)(C)[C@@H]2C(=O)O`: 121%; for `CC1=C2[C@H]([C@@H](C)CC[C@@H]2/C=C(\C)C(=O)O)[C@@H](O)C1`: 116%; for `CO[C@H]1/C=C/O[C@@]2(C)Oc3c(C)c(O)c4c(O)c(c(C=NN5CCN(C)CC5)c(O)c4c3C2=O)NC(=O)/C(C)=C\C=C\C(C)[C@H](O)[C@@H](C)[C@@H](O)[C@@H](C)[C@@H](OC(C)=O)[C@@H]1C` (some centres not stated): 98.4%.
